Several values for one entry are separate records, joined by “and”; a condition that tells them apart may be missing. Equal entries are not always repeated. Records with an inconclusive call do not appear. Where a call stands in place of a potency, no number is given. More than one record can exist for a structure, and the calls need not agree. Activity calls are given as the source filed them. Unless noted, calls follow the shape of the full dose curve.
Experiments:
[1] = Nuclear factor erythroid 2-related factor 2/antioxidant responsive element (Nrf2/ARE) small molecule agonists: qHTS cell viability counter screen in human keratinocytes (AID 1919968; active = well fitted cell-killing curve with a large enough effect in the repeat runs; also: nearly all actives have a fitted effect of over 55% in size; also: potency is read from the fitted curve at half-maximal effect)
In short: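 Measured as CellTiter-Fluor fluorescence, this readout tracks cytotoxicity in the same wells as the ARE-luciferase screen. HaCaT reporter cells (1,500/well) received compounds after a 5 h pre-incubation and were exposed for 23 h.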

[2] = biological target: Gonadotropin-releasing hormone receptor (Homo sapiens) (UniProt P30968); assay: Human gonadotropin-releasing hormone receptor (GnRHR) small molecule agonists, calcium flux assay in GnRHR-HEK293 cells (AID 1920063); also: nearly all actives have a fitted effect of over 35% in size
Gonadotropin-releasing hormone receptor (Homo sapiens), sequence (P30968 whole entry, looked up): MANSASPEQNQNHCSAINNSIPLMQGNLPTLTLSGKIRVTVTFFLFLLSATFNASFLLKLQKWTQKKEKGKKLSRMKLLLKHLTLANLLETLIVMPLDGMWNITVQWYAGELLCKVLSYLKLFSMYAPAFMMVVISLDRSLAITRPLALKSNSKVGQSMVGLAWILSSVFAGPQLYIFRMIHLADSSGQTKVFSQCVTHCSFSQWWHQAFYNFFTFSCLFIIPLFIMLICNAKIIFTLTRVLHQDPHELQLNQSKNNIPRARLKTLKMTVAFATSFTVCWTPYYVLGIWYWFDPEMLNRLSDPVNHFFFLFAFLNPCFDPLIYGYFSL
In short: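 Fluorescence kinetics (480 nm excitation, 540 nm emission; 3 min, 1 s steps) report calcium mobilisation in human GnRHR-HEK293 cells in agonist mode. Dye incubation: 1 h, 37 C.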

[3] = G protein-coupled receptor (GPCR) small molecule agonists, calcium flux assay: HEK293 wild type cell line counter screen (AID 1920065)
In short: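 Readout: fluorescence at 480 nm excitation/540 nm emission, sampled at 1 s intervals for 3 min. Cells had been cultured 18 h, then dye-loaded 1 h at 37 C before compound or ATP addition.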

[4] = p53 small molecule agonists, cell-based qHTS assay with human liver microsomes (AID 1963577);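 also: p53 response element beta-lactamase reporter cells with liver microsomes plus NADPH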
In short: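 16 h, 37 C exposure of p53RE-bla cells to compounds with human liver microsomes and NADPH (0.5 mg/mL final each); detection via LiveBLAzer mixture, 2 h dark at room temperature.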

[5] = p53 small molecule agonists, cell-based qHTS assay with rat liver microsomes (AID 1963578); also: potency is read from the fitted curve at half-maximal effect
In short: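 With rat liver microsomes and NADPH present (0.5 mg/mL final each), p53RE-bla cells are treated with compound for 16 h at 37 C. LiveBLAzer detection mixture is then applied for 2 h at room temperature in the dark.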

[6] = p53 small molecule agonists, cell-based qHTS assay with human liver microsomes: qHTS cell viability counter screen (AID 1963579); also: nearly all actives have a fitted effect of over 45% in size
In short: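 In this multiplexed counter screen, the reporter plates were subsequently treated with CellTiter-Glo so that cell viability, reflected by luminescence, could be recorded for p53RE-bla cells dosed 16 h with compounds under microsomal activation (HLM and NADPH).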

[7] = p53 small molecule agonists, cell-based qHTS assay with rat liver microsomes: qHTS cell viability counter screen (AID 1963580); also: nearly all actives have a fitted effect of over 45% in size
In short: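 HCT-116 p53RE-bla, 4,000 cells/well, 5 h pre-incubation; cpd + rat liver microsomes 0.5 mg/mL + NADPH 0.5 mg/mL (final); 16 h, 37 C; CellTiter-Glo, 30 min RT; luminescence.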

[8] = p53 small molecule agonists, cell-based qHTS assay: qHTS cell viability counter screen (AID 1963581); also: nearly all actives have a fitted effect of over 45% in size
In short: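 In the same plates used for the p53 bla reporter, HCT-116 cells given compounds for 16 h at 37 C received CellTiter-Glo; luminescence was recorded 30 min later at room temperature.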

[9] = p53 small molecule agonists, cell-based qHTS assay (AID 1963582; active = well fitted activation curve with a large enough effect in the signal ratio in the repeat runs, not every such curve was filed as active; the % refers to the signal ratio)
In short: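 Compounds are pin-transferred in DMSO onto p53RE-bla cells and incubated 16 h at 37 C. The B/G FRET beta-lactamase substrate is then applied for 2 h at RT and fluorescence recorded.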

[10] = biological target: 5-hydroxytryptamine receptor 2A (Homo sapiens) (UniProt P28223); assay: 5-hydroxytryptamine receptor 2A (HTR2A) small molecule antagonists, cell-based qHTS assay (AID 1963586); also: nearly all actives have a fitted effect of over 45% in size; also: potency is read from the fitted curve at half-maximal effect
5-hydroxytryptamine receptor 2A (Homo sapiens), sequence (P28223 whole entry, looked up): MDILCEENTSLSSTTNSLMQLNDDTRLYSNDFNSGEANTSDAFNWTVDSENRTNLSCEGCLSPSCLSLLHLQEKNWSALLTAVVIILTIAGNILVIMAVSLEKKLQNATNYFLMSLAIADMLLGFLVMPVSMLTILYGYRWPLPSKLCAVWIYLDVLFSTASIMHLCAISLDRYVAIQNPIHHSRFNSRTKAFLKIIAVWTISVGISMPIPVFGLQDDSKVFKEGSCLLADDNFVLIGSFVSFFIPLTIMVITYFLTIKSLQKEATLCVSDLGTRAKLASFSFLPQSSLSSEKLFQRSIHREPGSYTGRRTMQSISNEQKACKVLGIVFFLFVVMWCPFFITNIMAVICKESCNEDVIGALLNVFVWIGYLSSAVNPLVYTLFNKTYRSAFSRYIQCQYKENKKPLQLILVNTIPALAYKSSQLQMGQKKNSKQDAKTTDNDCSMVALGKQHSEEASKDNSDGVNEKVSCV
In short: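 Antagonist-mode intracellular calcium assay: DOI (4 nM) added after 5 min compound pre-incubation at room temperature to dye-loaded HTR2A-CHO cells. Fluorescence followed for 3 min, sampled every second.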

[11] = biological target: Muscarinic acetylcholine receptor M1 (Homo sapiens) (UniProt P11229); assay: Cholinergic receptor muscarinic 1 (CHRM1) small molecule antagonists, cell-based qHTS assay (AID 1963588); also: nearly all actives have a fitted effect of over 40% in size; also: potency is read from the fitted curve at half-maximal effect
Muscarinic acetylcholine receptor M1 (Homo sapiens), sequence (P11229 whole entry, looked up): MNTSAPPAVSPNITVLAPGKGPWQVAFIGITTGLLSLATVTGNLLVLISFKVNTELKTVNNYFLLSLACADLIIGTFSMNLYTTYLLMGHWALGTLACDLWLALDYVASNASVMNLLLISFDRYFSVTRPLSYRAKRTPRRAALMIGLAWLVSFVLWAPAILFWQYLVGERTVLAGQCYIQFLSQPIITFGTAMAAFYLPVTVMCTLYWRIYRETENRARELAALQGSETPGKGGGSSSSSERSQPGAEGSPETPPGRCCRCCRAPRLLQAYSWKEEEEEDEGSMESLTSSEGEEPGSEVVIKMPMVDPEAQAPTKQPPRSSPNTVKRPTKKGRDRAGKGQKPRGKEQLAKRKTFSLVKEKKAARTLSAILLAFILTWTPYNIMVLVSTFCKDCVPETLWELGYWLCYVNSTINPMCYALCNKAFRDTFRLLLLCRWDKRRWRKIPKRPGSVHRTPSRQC
In short: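 CHRM1-CHO calcium-flux assay, antagonist mode. Cells were seeded 18 h, dye-loaded 1 h at 37 C and given compound for 5 min at RT, then acetylcholine was added at 50nM. FDSS fluorescence was read 3 min; 15 concentrations, three runs.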

[12] = biological target: Muscarinic acetylcholine receptor M1 (Homo sapiens) (UniProt P11229); assay: Cholinergic receptor muscarinic 1 (CHRM1) small molecule agonists, cell-based qHTS assay (AID 1963589); also: nearly all actives have a fitted effect of over 35% in size
In short: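 Each compound was tested at 15 concentrations across three independent runs on dye-loaded CHO cells stably expressing human CHRM1, reading intracellular calcium fluorescence kinetically at 1 sec intervals.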

[13] = cAMP Responsive Elements (CRE) small molecule agonists, cell-based qHTS assay (AID 1963590)
In short: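 Cell line: CRE-bla HEK 293T; medium DMEM/10% dialyzed FBS/0.1 mM NEAA/1 mM pyruvate/25 mM HEPES; 3 h compound exposure; beta-lactamase FRET readout after 2 h substrate loading at RT.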

[14] = cAMP Responsive Elements (CRE) small molecule antagonists, cell-based qHTS assay (AID 1963591; active = well fitted inhibition curve with a large enough effect in the signal ratio in the repeat runs, not every such curve was filed as active; the % refers to the signal ratio)
In short: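 Inhibition of NKH477-driven (0.25 uM final) CRE-beta-lactamase signal in HEK293T cells, 3 h compound exposure at 37 °C, detected by FRET substrate fluorescence.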

[15] = biological target: Beta-2 adrenergic receptor (Homo sapiens) (UniProt P07550); assay: Adrenergic beta2 receptor (ADRB2) small molecule antagonists, cell-based qHTS assay (AID 1963592); also: nearly all actives have a fitted effect of over 50% in size; also: potency is read from the fitted curve at half-maximal effect
Beta-2 adrenergic receptor (Homo sapiens), sequence (P07550 whole entry, looked up): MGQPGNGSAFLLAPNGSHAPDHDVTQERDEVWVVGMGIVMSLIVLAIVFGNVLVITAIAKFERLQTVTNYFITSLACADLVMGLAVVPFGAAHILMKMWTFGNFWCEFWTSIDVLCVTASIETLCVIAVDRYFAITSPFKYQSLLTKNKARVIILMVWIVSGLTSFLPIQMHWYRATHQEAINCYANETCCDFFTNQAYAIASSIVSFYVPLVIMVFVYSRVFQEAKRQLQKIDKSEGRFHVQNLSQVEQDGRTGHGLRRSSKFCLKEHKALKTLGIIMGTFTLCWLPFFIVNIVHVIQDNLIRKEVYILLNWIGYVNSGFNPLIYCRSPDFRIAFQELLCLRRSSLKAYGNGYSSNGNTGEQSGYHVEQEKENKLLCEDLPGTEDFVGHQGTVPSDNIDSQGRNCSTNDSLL
In short: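 Cells (CHO, stable ADRB2 overexpression) incubated 18-20hr at 37C; compounds added from DMSO; agonist mix (1nM isoproterenol, 100uM IBMX, 25uM Ro-20-1724) added; 0.5hr RT; d2-cAMP and anti-cAMP-cryptate added; 1hr RT; 665/615 nm read.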

[16] = biological target: D(2) dopamine receptor (Homo sapiens) (UniProt P14416); assay: Dopamine D2 receptor (DRD2) small molecule agonists, cell-based qHTS assay (AID 1963594); also: nearly all actives have a fitted effect of over 35% in size
D(2) dopamine receptor (Homo sapiens), sequence (P14416 whole entry, looked up): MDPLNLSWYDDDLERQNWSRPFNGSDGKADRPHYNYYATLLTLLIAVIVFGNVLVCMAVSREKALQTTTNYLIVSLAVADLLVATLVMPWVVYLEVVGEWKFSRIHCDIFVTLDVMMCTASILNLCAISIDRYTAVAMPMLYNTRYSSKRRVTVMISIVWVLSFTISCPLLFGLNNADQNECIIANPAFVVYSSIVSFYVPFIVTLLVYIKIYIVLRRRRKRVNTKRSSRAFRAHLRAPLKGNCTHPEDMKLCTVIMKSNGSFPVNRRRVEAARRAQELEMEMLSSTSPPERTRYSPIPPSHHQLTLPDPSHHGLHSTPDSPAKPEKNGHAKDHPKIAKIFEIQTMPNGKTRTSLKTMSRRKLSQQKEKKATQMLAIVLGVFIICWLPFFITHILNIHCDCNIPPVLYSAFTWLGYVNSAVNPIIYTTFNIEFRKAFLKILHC
In short: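 cAMP accumulation in DRD2-HEK293 cells measured by HTRF after 1 h detection; compounds added 10 min before NKH477 (200nM […]) forskolin-analogue stimulation, 30 min at room temperature, with Ro20-1724 present at 0.1 mM final.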

[17] = biological target: D(2) dopamine receptor (Homo sapiens) (UniProt P14416); assay: Dopamine D2 receptor (DRD2) small molecule antagonists, cell-based qHTS assay (AID 1963595; active = well fitted inhibition curve with a large enough effect in the signal ratio in the repeat runs, with a control signal flat; the % refers to the signal ratio)
In short: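 Human DRD2 antagonist qHTS measuring cAMP by HTRF. The cells are exposed to compound for 10 min, then to NKH477 (200 nM) and quinpirole (12 nM) for 30 min at RT, with Ro20-1724 (0.1 mM) present throughout.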

[18] = biological target: 5-hydroxytryptamine receptor 2A (Homo sapiens) (UniProt P28223); assay: 5-hydroxytryptamine receptor 2A (HTR2A) small molecule agonists, cell-based qHTS assay (AID 1963587); also: nearly all actives have a fitted effect of over 30% in size
In short: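 Kinetic calcium-flux fluorescence (2 min, 1 sec intervals) after compound addition in agonist mode. HTR2A-CHO cells were cultured 18 h, then dye-loaded 1 h at 37 C.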

[19] = biological target: Beta-2 adrenergic receptor (Homo sapiens) (UniProt P07550); assay: Adrenergic beta2 receptor (ADRB2) small molecule agonists, cell-based qHTS assay (AID 1963593);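 also: CHO cells stably overexpressing human ADRB2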
In short: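 CHO cells stably over-expressing ADRB2 were plated overnight at 37C, then dosed with compounds plus a stimulation mix containing 100uM IBMX and 25uM Ro-20-1724 for 0.5hr at room temperature. cAMP was measured by HTRF competition, 1hr.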

Row | Structure (SMILES) | Potency [1] | Potency [2] | Potency [3] | Potency [4] | Potency [5] | Potency [6] | Potency [7] | Potency [8] | Potency [9] | Potency [10] | Potency [11] | Potency [12] | Potency [13] | Potency [14] | Potency [15] | Potency [16] | Potency [17] | Potency [18] | Potency [19]
1 | c1cc2c(c(N3CCNCC3)c1)OCCO2 | inactive | inactive | inactive | inactive | inactive | inactive | inactive | inactive | inactive | 0.729 µM (active) | inactive | inactive | inactive | inactive | 15 µM (active) | inactive | inactive |  | 
2 | [O]=[Cr][O][Cr]=[O] | inactive | inactive | inactive | inactive | inactive | inactive | inactive | inactive | inactive | inactive | inactive | inactive | inactive | inactive | inactive | inactive | inactive | inactive | 
3 | OC(O)C(Cl)(Cl)Cl | inactive | inactive | inactive | inactive | inactive | inactive | inactive | inactive | inactive | inactive | inactive | inactive | inactive |  | inactive | inactive | inactive | inactive | inactive
4 | Cc1ccc([N+](=O)[O-])cc1 | inactive | inactive | inactive | inactive | inactive | inactive | inactive | inactive | inactive | inactive | inactive |  |  | inactive | inactive | inactive |  |  | 
5 | Nc1nc(N)nc(Cl)n1 | inactive | inactive | inactive | inactive | inactive | inactive | inactive | inactive | inactive | inactive | inactive | inactive | inactive | inactive | inactive | inactive | inactive |  | inactive
6 | CNC | inactive | inactive | inactive | inactive | inactive | inactive | inactive | inactive | inactive | inactive | 3.34 µM (active) and inactive | inactive | inactive | inactive | inactive | inactive | inactive | inactive | inactive
7 | O=NN1CCCCC1 | inactive | inactive | inactive | inactive | inactive | inactive | inactive | inactive | inactive | inactive | inactive |  | inactive | inactive | inactive | inactive | inactive | inactive | 
8 | CC12CC1(C)C(=O)N(c1cc(Cl)cc(Cl)c1)C2=O (stereo unspecified) | inactive | inactive | inactive | inactive | inactive | inactive | inactive | inactive | inactive | inactive | inactive |  | inactive | inactive | inactive | inactive | inactive | inactive | inactive
9 | Brc1ccc(Br)cc1 | inactive | inactive | inactive | inactive | inactive | inactive | inactive | inactive |  | inactive | inactive | inactive | inactive | inactive | inactive |  | inactive | inactive | 
10 | CCNc1nc(Cl)nc(NC(C)(C)C#N)n1 | inactive | inactive | inactive | inactive | inactive | inactive | inactive | inactive | inactive | inactive |  |  | inactive |  | inactive | inactive | inactive | inactive | inactive
11 | Nc1ccc([N+](=O)[O-])cc1N | 13.7 µM (active) | inactive | inactive | inactive | inactive | inactive | inactive | inactive | inactive | inactive | inactive | inactive | inactive |  |  | inactive | inactive | inactive | 
12 | Clc1ccc(Cl)c(Cl)c1 | inactive | inactive | inactive | inactive | inactive | inactive | inactive | inactive | inactive | inactive | inactive | inactive | inactive | inactive | inactive | inactive | inactive | inactive | inactive
13 | CCSC(=O)N1CCCCCC1 | inactive | inactive | inactive | inactive | 4.99 µM (active) and 2.57 µM (active) | inactive | inactive | inactive | inactive | inactive | inactive |  | inactive | inactive | inactive | inactive | inactive | inactive | inactive
14 | C[C@@H]1CN(C2CCC(C#N)(c3ccc(F)cc3)CC2)CC[C@]1(C(=O)O)c1ccccc1 (stereo partly specified) | inactive | inactive | inactive | inactive | inactive | inactive | inactive | inactive | inactive | inactive | inactive | inactive | inactive | inactive | inactive | inactive |  | inactive | 

From PubChem BioAssay (Tox21)
